Laboratory results as given in PubChem BioAssay AID1159580 (chemical genetic matrix, 2015).
Screen size: about 5,500 compounds; about 2,000 (36%) were called active. Roughly 18% stayed inconclusive and do not appear here. Rule as the data show it: active = normalized growth mostly below about 0.91 (no sharp cut-off); inconclusive = no clear call, values can overlap the other calls; inactive = mostly above about 0.92. Some of the results follow.

Assay: chemical genetic growth profiling, strain panel (AID 1159580);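 also: tested at 20 µM; growth read once vehicle control cultures reached saturation at 30 °C; 1 = growth at the plate median or of vehicle wells; lower values mean less growth of the strain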
Settings: growth OD

Measured: normalized growth

Nc1ncnc2c1ncn2[C@@H]1O[C@H](CO)[C@@H](O)[C@@H]1O
inactive: S. cerevisiae deletion strains, locus YJR075W, strain HOC1, active compounds read low 1.02 | S. cerevisiae deletion strains, locus YKL009W, strain mrt4, active compounds read low 1.08 | S. cerevisiae deletion strains, locus YKL068W, active compounds read low 1.01 | S. cerevisiae deletion strains, locus YKL085W, strain MDH1 (second series), active compounds read low 1 | S. cerevisiae deletion strains, locus YKL085W, strain MDH1, active compounds read low 1 | S. cerevisiae deletion strains, locus YKL160W, strain elf1, active compounds read low 1 | S. cerevisiae deletion strains, locus YKL190W, strain CNB1, active compounds read low 0.996 | S. cerevisiae deletion strains, locus YKR001C, strain vps1, active compounds read low 1.04 | S. cerevisiae deletion strains, locus YKR026C, strain gcn3, active compounds read low 1.01 | S. cerevisiae deletion strains, locus YKR091W, strain srl3, active compounds read low 1.01 | S. cerevisiae deletion strains, locus YLL001W, strain dnm1, active compounds read low 1.02 | S. cerevisiae deletion strains, locus YLL026W, active compounds read low 1 | S. cerevisiae deletion strains, locus YLL041C, strain sdh2, active compounds read low 1.01 | S. cerevisiae deletion strains, locus YLR027C, strain aat2, active compounds read low 1.01 | S. cerevisiae deletion strains, locus YLR039C, strain RIC1, active compounds read low 1.02 | S. cerevisiae deletion strains, locus YLR058C, strain SHM2, active compounds read low 1.01 | S. cerevisiae deletion strains, locus YLR102C, strain apc9, active compounds read low 1.02 | S. cerevisiae deletion strains, locus YLR113W, strain HOG1, active compounds read low 1 | S. cerevisiae deletion strains, locus YLR221C, strain rsa3, active compounds read low 1.01 | S. cerevisiae deletion strains, locus YLR258W, strain gsy2, active compounds read low 1.01 | S. cerevisiae deletion strains, locus YLR262C, strain YPT6 (second series), active compounds read low 1.03 | S. cerevisiae deletion strains, locus YLR262C, strain YPT6, active compounds read low 1.03 | S. cerevisiae deletion strains, locus YLR268W, strain sec22, active compounds read low 1.04 | S. cerevisiae deletion strains, locus YLR320W, strain mms22, active compounds read low 1 | S. cerevisiae deletion strains, locus YLR330W, strain CHS5, active compounds read low 1.01 | S. cerevisiae deletion strains, locus YLR342W, strain FKS1 (second series), active compounds read low 0.989 | S. cerevisiae deletion strains, locus YLR342W, strain FKS1, active compounds read low 1.01 | S. cerevisiae deletion strains, locus YLR357W, strain rsc2, active compounds read low 1.04 | S. cerevisiae deletion strains, locus YLR370C, strain arc18, active compounds read low 1.02 | S. cerevisiae deletion strains, locus YLR371W, strain rom2, active compounds read low 1.02 | S. cerevisiae deletion strains, locus YLR384C, strain iki3, active compounds read low 1.01 | S. cerevisiae deletion strains, locus YLR418C, strain cdc73, active compounds read low 1.05 | S. cerevisiae deletion strains, locus YML016C, strain PPZ1, active compounds read low 1.01 | S. cerevisiae deletion strains, locus YML032C, strain rad52, active compounds read low 1.03 | S. cerevisiae deletion strains, locus YML120C, strain ndi1, active compounds read low 1.01 | S. cerevisiae deletion strains, locus YML124C, strain tub3, active compounds read low 1.03 | S. cerevisiae deletion strains, locus YMR058W, strain fet3, active compounds read low 1.02 | S. cerevisiae deletion strains, locus YMR078C, strain ctf18, active compounds read low 1.03 | S. cerevisiae deletion strains, locus YMR125W, strain sto1, active compounds read low 1.01 | S. cerevisiae deletion strains, locus YMR129W, active compounds read low 1.01 | S. cerevisiae deletion strains, locus YMR205C, strain PFK2, active compounds read low 1.03 | S. cerevisiae deletion strains, locus YMR223W, strain ubp8, active compounds read low 1.03 | S. cerevisiae deletion strains, locus YMR231W, strain pep5, active compounds read low 1.01 | S. cerevisiae deletion strains, locus YMR263W, strain SAP30, active compounds read low 1.01 | S. cerevisiae deletion strains, locus YMR307W, strain GAS1, active compounds read low 1.01 | S. cerevisiae deletion strains, locus YNL067W, strain RPL9B, active compounds read low 1.01 | S. cerevisiae deletion strains, locus YNL071W, strain lat1, active compounds read low 1.02 | S. cerevisiae deletion strains, locus YNL128W, strain TEP1, active compounds read low 1.02 | S. cerevisiae deletion strains, locus YNL153C, strain GIM3, active compounds read low 1.01 | S. cerevisiae deletion strains, locus YNL183C, strain NPR1, active compounds read low 0.952 | S. cerevisiae deletion strains, locus YNL209W, strain ssb2, active compounds read low 1.01 | S. cerevisiae deletion strains, locus YNL233W, strain BNI4, active compounds read low 1.02 | S. cerevisiae deletion strains, locus YNL248C, strain rpa49, active compounds read low 1.01 | S. cerevisiae deletion strains, locus YNL250W, strain rad50, active compounds read low 1.03 | S. cerevisiae deletion strains, locus YNL271C, strain bni1, active compounds read low 1.03 | S. cerevisiae deletion strains, locus YNL298W, strain CLA4, active compounds read low 1.02 | S. cerevisiae deletion strains, locus YNL307C, strain MCK1, active compounds read low 1.03 | S. cerevisiae deletion strains, locus YNL322C, strain KRE1 (second series), active compounds read low 1.02 | S. cerevisiae deletion strains, locus YNL322C, strain KRE1, active compounds read low 1.01 | S. cerevisiae deletion strains, locus YNR049C, strain mso1, active compounds read low 1.02 | S. cerevisiae deletion strains, locus YNR052C, strain pop2, active compounds read low 1.03 | S. cerevisiae deletion strains, locus YOL006C, strain TOP1, active compounds read low 1.06 | S. cerevisiae deletion strains, locus YOL012C, strain htz1 1.2 | S. cerevisiae deletion strains, locus YOL147C, strain pex11, active compounds read low 1.03 | S. cerevisiae deletion strains, locus YOR001W, strain rrp6, active compounds read low 1.02 | S. cerevisiae deletion strains, locus YOR061W, strain CKA2, active compounds read low 1.02 | S. cerevisiae deletion strains, locus YOR069W, strain VPS5, active compounds read low 1 | S. cerevisiae deletion strains, locus YOR070C, strain gyp1, active compounds read low 1.02 | S. cerevisiae deletion strains, locus YOR080W, strain dia2, active compounds read low 1 | S. cerevisiae deletion strains, locus YOR083W, strain WHI5, active compounds read low 1.01 | S. cerevisiae deletion strains, locus YOR106W, strain vam3, active compounds read low 1.01 | S. cerevisiae deletion strains, locus YOR136W, strain idh2, active compounds read low 1.03 | S. cerevisiae deletion strains, locus YOR144C, strain elg1, active compounds read low 1.03 | S. cerevisiae deletion strains, locus YOR184W, strain ser1, active compounds read low 1.05 | S. cerevisiae deletion strains, locus YOR231W, strain MKK1, active compounds read low 0.981 | S. cerevisiae deletion strains, locus YOR265W, strain rbl2, active compounds read low 1 | S. cerevisiae deletion strains, locus YOR270C, strain vph1, active compounds read low 1.06 | S. cerevisiae deletion strains, locus YOR290C, strain snf2, active compounds read low 1.03 | S. cerevisiae deletion strains, locus YOR316C, strain cot1, active compounds read low 1.03 | S. cerevisiae deletion strains, locus YPL051W, strain arl3, active compounds read low 1.01 | S. cerevisiae deletion strains, locus YPL055C, strain LGE1, active compounds read low 1.04 | S. cerevisiae deletion strains, locus YPL078C, strain atp4, active compounds read low 1.02 | S. cerevisiae deletion strains, locus YPL106C, strain sse1, active compounds read low 1.02 | S. cerevisiae deletion strains, locus YPL240C, strain hsp82, active compounds read low 1.03 | S. cerevisiae deletion strains, locus YPL241C, strain CIN2, active compounds read low 1 | S. cerevisiae deletion strains, locus YPL256C, strain CLN2, active compounds read low 0.963 | S. cerevisiae deletion strains, locus YPR119W, strain clb2, active compounds read low 1.03 | S. cerevisiae deletion strains, locus YPR141C, strain kar3, active compounds read low 1.03 | S. cerevisiae deletion strains, locus YPR163C, strain tif3, active compounds read low 1.04 | S. cerevisiae deletion strains, locus YPR167C, strain met16, active compounds read low 1.03 | S. cerevisiae deletion strains, strain wtn01, active compounds read low 1.02 | S. cerevisiae strains, strain wild type, active compounds read low 1.01
